Results reported in PubChem BioAssay.
Active and inactive are the calls of the source. The rule behind the calls is not given here.

target: Pantothenate synthetase (Mycobacterium tuberculosis (strain ATCC 25618 / H37Rv)) (UniProt P9WIL5); assay: Recombinant Mtb pantothenate synthetase (PanC) inhibitors, coupled enzyme, confirmatory (AID 375); conditions: coupled enzyme assay; at 10 µM, hits give high values;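 note: 0% = full reaction with vehicle and 100% = no enzyme background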
Sequence (P9WIL5 whole entry, looked up): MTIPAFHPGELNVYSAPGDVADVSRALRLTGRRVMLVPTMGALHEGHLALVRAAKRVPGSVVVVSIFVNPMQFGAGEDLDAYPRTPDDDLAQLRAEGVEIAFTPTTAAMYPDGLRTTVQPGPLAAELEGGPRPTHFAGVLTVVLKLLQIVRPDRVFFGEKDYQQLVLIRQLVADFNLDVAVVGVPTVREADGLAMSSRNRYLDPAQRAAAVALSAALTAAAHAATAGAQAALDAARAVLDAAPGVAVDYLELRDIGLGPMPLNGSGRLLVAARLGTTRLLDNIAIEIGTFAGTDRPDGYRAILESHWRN

| SMILES | inhibition |
| --- | --- |
| COc1cc(C(c2sc3nc(C)nn3c2O)N2CC(C)CC(C)C2)cc(OC)c1OC (configuration not stated) | 0% (inactive) |
| CCCCn1c(SCC(=O)Nc2cc(C)on2)nnc1-c1cccnc1 | 0% (inactive) |
| COc1ccc(-c2nc(N)nc(C)c2Oc2ccccc2Br)c(O)c1 | 0% (inactive) |
| CCCc1cc(=O)oc2c(C)c3occ(C)c3cc12 | 1% (inactive) |
| CN(CC(=O)Nc1ccc2c(c1)OCCO2)S(=O)(=O)c1ccc(Br)s1 | 6% (inactive) |
| O=C(CSc1nnc(-c2ccco2)n1CC1CCCO1)N1CCCCC1 (configuration not stated) | 0% (inactive) |
| CCN(CC)S(=O)(=O)c1ccc(F)c(C(=O)NCCC(C)C)c1 | 2% (inactive) |
| COC(=O)c1ccccc1NC(=O)c1cnc2sccn2c1=O | 5% (inactive) |
| CCOc1cc(S(=O)(=O)N2CCC(Cc3ccccc3)CC2)c(OCC)cc1-n1cnnn1 | 7% (inactive) |
| COc1ccccc1N(CN1CCCC1=O)C(=O)c1c(F)cccc1Cl | 0% (inactive) |
| CC1Cc2nc(SCC(=O)Nc3nccs3)n(C)c(=O)c2S1 (configuration not stated) | 0% (inactive) |
| Cn1c(SCC(N)=O)nnc1C1CCN(C(=O)NCc2ccccc2)CC1 | 0% (inactive) |
| CCOc1ccccc1OCCCCN1CCCC1 | 9% (inactive) |
| CCCn1c(N2CCN(CC(=O)Nc3ccc4c(c3)OCCO4)CC2)nc2ccccc21 | 6% (inactive) |
| CCC(c1nnc(SCC(=O)Nc2ccc(C(=O)Nc3ccccc3OC)cc2)o1)N(C)C (configuration not stated) | 0% (inactive) |
| COC(=O)c1cnn2c(C(F)(F)F)cc(-c3ccco3)nc12 | 0% (inactive) |
| Cc1nc(NCc2ccc3c(c2)OCO3)c2oc3ccccc3c2n1 | 1% (inactive) |
